The record followed here is PubChem BioAssay AID624354 (Sanford-Burnham Center for Chemical Genomics, 2012).

The whole screen tested about 360,000 compounds, of which about 3,800 (1.1%) were called active. What follows is part of a selection rich in actives, with near analogues and random picks from the rest. A number with no mark means an inactive call.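 The calls were made as follows: active = compounds causing at least 50% loss of cell viability in the single-dose screen, relative to plate controls; inactive = the rest.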

The assay in a line: viability loss with TRAIL in NB7+C8 cells, primary screen, TRAIL sensitizer project, cell-based, ATPlite luminescence (AID 624354). To be noted: at 10 µM, active compounds read high. A general note: ATP-based viability assays read luminescence as a measure of living cells.
Take `Cc1nc(NC(=O)c2ccc3c(c2)OCCO3)ccc1Br`: the inhibition (viability loss, TRAIL sensitization) is 21.7%.
For the compound `CCOC(=O)C(NS(=O)(=O)c1ccc(C)cc1)(C(F)(F)F)P(=O)(OCC(C)C)OCC(C)C` (stereo not drawn), the inhibition (viability loss, TRAIL sensitization) was 27.5%.
Next, `Cc1cn([C@H]2C[C@H](O)[C@@H](CNC(=O)[C@H](N)Cc3cccnc3)O2)c(=O)[nH]c1=O`: -0.759%; `COc1ccc(-c2cn3ccc(C)cc3n2)cc1`: 87.1% (active); `COc1cccc2c1OCC(C(=O)NCc1ccc(Cl)cc1Cl)=C2`: 12.2%.
For the compound `O=C(NNS(=O)(=O)c1ccc([N+](=O)[O-])cc1)C1CCCCC1`, the inhibition (viability loss, TRAIL sensitization) was -2.99%.
Next, `Cc1[nH]n(-c2ccccc2)c(=O)c1/C=N/NC(=O)c1ccoc1C`: 53.8% (active); `CCOC(=O)c1c(C)oc(C)c(C(=O)OCC)c1=O`: -19.5%.
In the case of `O=C(NC(Cc1ccc(O)cc1)C(=O)O)/C(=C/c1ccccc1)NC(=O)c1ccccc1` (stereo not drawn), the inhibition (viability loss, TRAIL sensitization) was -22.8%.
To `CN(Cc1ccccc1)C(=O)COC(=O)/C=C/c1ccc2c(c1)OCO2` belongs -10.8%.
Consider `Cc1ccsc1C(=O)OCC(=O)c1cc(C)n(CC2CCCO2)c1C` (stereo not drawn), for which the inhibition (viability loss, TRAIL sensitization) is 75.4% (active).
With `COc1cccc(C(=O)N/N=C(\C)c2cccc(NC(=O)c3ccc(F)cc3)c2)c1OC`, the inhibition (viability loss, TRAIL sensitization) is 16.9%.
As for `COc1cc(-c2nc(S(=O)(=O)c3ccc(Cl)cc3)c(N(C)C)o2)cc(OC)c1OC`, the inhibition (viability loss, TRAIL sensitization) was -2.14%.
Next, `COc1cccc(-c2nc3cc(C)ccc3o2)c1`: 52.6% (active); `COc1ccc(CC(N)c2csc(NC(=O)Cc3ccccc3)n2)cc1` (stereo not drawn): -6.08%; `Cc1ccc(C(=O)N/C(=C/c2ccco2)C(=O)NCCc2c[nH]c3ccccc23)cc1C`: -2.25%.
To `Cc1ccc(SC(=O)COc2ccc(C)c(C)c2)cc1` belongs 3.37%; to `COc1ccc(C(=O)/C=C/Nc2ccccn2)cc1`, 73.3% (active).
Take `CC(/C=C/C1(O)C(C)CC(=O)CC1(C)C)OC1OC(CO)C(O)C(O)C1O` (stereo not drawn): the inhibition (viability loss, TRAIL sensitization) is 14.6%.
For the compound `COc1ccc(CCNCC(O)Cn2ccc3ccccc32)cc1OC` (stereo not drawn), the inhibition (viability loss, TRAIL sensitization) was -3.08%.
Next, `CC1C(C)N(C(=O)CCl)c2ccccc2N1C(=O)CCl` (stereo not drawn): 88.6% (active); `c1ccc(-n2ncc(-c3nn[nH]n3)n2)cc1`: 8.97%; `CC(=O)C[C@H](O)CC(=O)[C@@H]1OC(=O)[C@@H](C)C/C=C\Cc2ccccc21`: -3.79%.
To `COc1ccc(NS(=O)(=O)c2ccc(C)c(C(=O)N(C)Cc3ccc(OC)cc3OC)c2)cc1` belongs 17.8%.
`CN(C(=O)Nc1ccc(Cl)cc1)n1cnc2ccccc2c1=O`: the inhibition (viability loss, TRAIL sensitization) is 7.39%.
To `CCn1cc(-c2cc(C(=O)O)on2)c(C)n1` belongs -6.48%; to `Cc1nc2nc[nH]n2c(=O)c1NC(=O)c1cccc(OCC(C)C)c1`, -7.44%; to `CN(CC(=O)Nc1cccc(F)c1)C(=O)C1CC(=O)N(CCc2ccccc2)C1` (stereo not drawn), 0.466%.
Take `ClC1(Cl)CC1CSc1ncn[nH]1` (stereo not drawn): the inhibition (viability loss, TRAIL sensitization) was -13.6%.
In the case of `Cc1ccc(Cc2c(-c3ccccc3)nc3ccc(Cl)cn23)cc1`, the inhibition (viability loss, TRAIL sensitization) was 8.97%.
Turning to `Oc1ccc(/C=N/Nc2nc(-c3ccccc3F)nc3ccccc23)c(O)c1`, the inhibition (viability loss, TRAIL sensitization) was 60.2% (active).
On to `O=C(CN1C(=O)NC2(CCOc3ccccc32)C1=O)Nc1cccc([N+](=O)[O-])c1` (stereo not drawn), for which the inhibition (viability loss, TRAIL sensitization) is -2.91%.
Next, `N#CCCn1ncc2ccccc21`: -30.7%; `O=C(CC1SC(=Nc2ccccc2F)N(CCN2CCOCC2)C1=O)Nc1ccc(F)cc1F` (stereo not drawn): 72.8% (active).
To `O=C(NCc1ccccc1)C(c1ccc(F)cc1)N1CCN(C(=O)C2CCCO2)CC1` (stereo not drawn) belongs 3.33%.
Next, `O=C(Nc1ccn(Cc2ccccc2F)n1)c1ccc(COc2ccc(Cl)cc2Cl)o1`: 11.2%; `N#CCCN(C(=O)Nc1ccc(Cl)c(Cl)c1)C1CCCCC1`: 7.87%; `COc1ccc(N2c3ccccc3CN(Cc3ccccc3)[C@@H](C)[C@H]2Cc2ccc(-c3ccccc3)cc2)cc1`: -5.86%.
With `Cc1ccc(S(=O)(=O)N2CCC3(CC2)OCCO3)c(C)c1`, the inhibition (viability loss, TRAIL sensitization) was 1.61%.
Next, `CCCCC(O)(CCCC)C(=O)NN(C(=O)CCl)c1ccccc1`: 82.8% (active); `COc1ccc(CCNC(=O)CN(c2ccccc2)S(C)(=O)=O)cc1OC`: -3.49%; `CCCNC(=S)N1CCC(NC(=O)C23CC4CC(CC(C4)C2)C3)CC1`: 26.6%.
Next, `O=C(Nc1ccn(Cc2ccccc2)n1)c1n[nH]c([N+](=O)[O-])c1Cl`: 62.6% (active).
Regarding `O=c1c(-c2ccccc2)cnc2n1CCS2`, the inhibition (viability loss, TRAIL sensitization) was -0.958%.
Consider `COc1ccc([N+](=O)[O-])cc1NC(=O)C(C)OC(=O)C1c2ccccc2Oc2ccccc21` (stereo not drawn), for which the inhibition (viability loss, TRAIL sensitization) is 5.23%.
In the case of `Cc1cccc(CS(=O)(=O)c2ncc(Cl)c(C(=O)Nc3ccc(F)cc3)n2)c1`, the inhibition (viability loss, TRAIL sensitization) was 36%.
On to `O=C(COc1cccc(F)c1)Oc1ccc(C(=O)c2ccccc2)cc1`, for which the inhibition (viability loss, TRAIL sensitization) was 7.92%.
Take `c1c2c(cc3sc(N4CCCCC4)nc13)OCCO2`: the inhibition (viability loss, TRAIL sensitization) was 76.5% (active).
For the compound `COc1cc2c(cc1OC)C(C)N(S(=O)(=O)c1cnc(Cl)c(Cl)c1)CC2` (stereo not drawn), the inhibition (viability loss, TRAIL sensitization) is 75.2% (active).
Next, `CCC(=O)N(Cc1cc2ccccc2[nH]c1=O)c1ccc(OC)cc1`: -1.03%.
Next, `CSCCC(NS(=O)(=O)c1ccccc1F)C(=O)N1CC=C(c2ccccc2)CC1` (stereo not drawn): 15.4%.
Next, `COc1ccc(S(=O)(=O)N2CCCC(C(=O)NCCCn3ccnc3)C2)cc1OC` (stereo not drawn): -12.7%; `OCC1(Cc2ccccc2C(F)(F)F)CCN(Cc2cccc3cnccc23)CC1`: 2.15%; `O=C(NNS(=O)(=O)c1ccccc1)c1cnn(-c2ccc(Cl)cc2)c1C(F)(F)F`: 18.4%.
`Cc1ccc(C(=O)Nc2ccc(C)c(S(=O)(=O)N(C)C)c2)s1`: the inhibition (viability loss, TRAIL sensitization) is 61.7% (active).
Regarding `O=[N+]([O-])c1cc(Br)c(O)c(/C=N/Nc2nc3ccccc3s2)c1`, the inhibition (viability loss, TRAIL sensitization) was 51.2% (active).
To `Cc1ccc2nc(-c3ccncc3)cc(C(=O)Nc3ccc(OC(F)F)cc3)c2c1` belongs 14.5%; to `COc1ccc(-c2noc(CNC(=O)C(C)Oc3ccccc3)n2)cc1` (stereo not drawn), -4.7%; to `CC(C)(C)NC(=O)C(CCc1ccccc1)n1c(=O)c(-c2ccccc2)nc2ccccc21` (stereo not drawn), -2.69%.
To `COc1ccc(C(=O)Nc2ccccc2C(=O)N/N=C/c2ccc(O)c(OC)c2)cc1` belongs 95.8% (active).
To `Cc1sc2ncn(CC(=O)NCCCC(=O)N3CCN(c4ccccc4F)CC3)c(=O)c2c1C` belongs 19.6%; to `Cn1cncc1C#Cc1c(-c2ccsc2)sc2ccccc12`, 0.155%; to `CCn1c(NC(=O)c2nn(C)cc2Br)nc2ccccc21`, 16.9%.
In the case of `Oc1cccc2cc(-c3ccncc3)cnc12`, the inhibition (viability loss, TRAIL sensitization) is 47.7%.
To `Cn1c(NN)nc2sc3c(c2c1=O)CCC3` belongs -10.7%; to `CC1COc2ccccc2N1C(=O)c1ccc(F)cc1` (stereo not drawn), -8.83%.
Next, `COc1cc(SC)ccc1C(=O)Nc1nc(C)cs1`: 92.9% (active).
For the compound `COc1ccc(C2=Nc3ccccc3NC(=O)C2N(C(=O)c2cc3ccccc3[nH]2)c2ccccc2)cc1` (stereo not drawn), the inhibition (viability loss, TRAIL sensitization) was -7.09%.
With `COc1cccc(-c2sc3ccc(OC)cc3c2-c2ccc(OCCN3CCCCC3)cc2)c1`, the inhibition (viability loss, TRAIL sensitization) is 12.9%.
Next, `COc1cc(OC)cc(-c2cc3ccc(F)cc3cn2)c1`: 60% (active).
To `Nc1c(-c2cccc(Cl)c2)cnn1-c1cccc([N+](=O)[O-])c1` belongs -1.5%.
Next, `CC(C)NC(=O)CSc1nnc(COc2ccccc2Cl)o1`: 11.2%; `COc1cc(/C=C2\Oc3ccc(C#Cc4ccc(O)cc4)cc3C2=O)cc(OC)c1`: 64.7% (active).
On to `COc1ccc(S(=O)(=O)N2CN(CCc3ccc(OC)c(OC)c3)c3nc4ccccc4nc32)cc1`, for which the inhibition (viability loss, TRAIL sensitization) is 5.09%.
Take `COC(=O)c1cc(S(=O)(=O)N2CCN(c3cc(C)ccc3C)CC2)c[nH]1`: the inhibition (viability loss, TRAIL sensitization) was -3.18%.
To `Cc1ccc(N2CCN(c3ccc(C)cc3)C2c2ccccn2)cc1` belongs -11.7%; to `O=C(CN1C(=O)c2cccnc2Oc2ccc(Cl)cc21)Nc1ccc(F)cc1`, 4.45%.
Next, `COc1ccc(N2CCN(C(CNS(=O)(=O)c3ccc(C)cc3)c3ccccc3)CC2)cc1` (stereo not drawn): -6.83%; `C=C1C(=O)[C@]23C[C@H]1CCC2[C@@]1(C)C(C[C@@H]3O)[C@](C)(C(=O)O)CC[C@@H]1O` (stereo partly drawn): 25.6%; `CCN(CC)CCCC(C)n1c2nc(=O)[nH]c(=O)c-2nc2cc(Cl)ccc21` (stereo not drawn): 48.4% (active).
On to `COc1cc(C(=O)N2CCOC23CCN(Cc2ccccc2)CC3)cc(OC)c1OC`, for which the inhibition (viability loss, TRAIL sensitization) is -0.803%.
In the case of `O=C(Nc1cccc(F)c1)N1C2CCC1CC(O)(c1cccnc1)C2` (stereo not drawn), the inhibition (viability loss, TRAIL sensitization) was -0.997%.
To `CCOC(=O)N1CCN(C(=O)COC(=O)c2cccc(S(C)(=O)=O)c2)CC1` belongs -12.4%.
In the case of `C=CCN(CC=C)C(=O)COC(=O)c1n[nH]c2ccccc12`, the inhibition (viability loss, TRAIL sensitization) was 9.77%.
For the compound `COc1ccc(CCNC(=O)c2c(C)nn(-c3ccccc3)c2Cl)cc1`, the inhibition (viability loss, TRAIL sensitization) was -4.85%.
Next, `O=C(CC1SC(N2CCOCC2)=NC1=O)Nc1ccccc1F` (stereo not drawn): 7.68%; `CCC1Oc2ccccc2N(CC(=O)NCCCN2CCN(CC)CC2)C1=O` (stereo not drawn): -10.7%.
To `Cc1cccc(NS(=O)(=O)c2ccc(C)c(C(=O)NCc3cccnc3)c2)c1` belongs -5.47%.
Turning to `Cc1ccc(-n2cc3ccc([N+](=O)[O-])cc3n2)cc1`, the inhibition (viability loss, TRAIL sensitization) was 25.5%.
Consider `Fc1ccc2cnc(-c3ccccc3)cc2c1`, for which the inhibition (viability loss, TRAIL sensitization) was -5.36%.
Take `Cc1nc2cc(NCc3cccs3)ccc2n1C`: the inhibition (viability loss, TRAIL sensitization) is 2.96%.
Take `CSCc1ccc(C(=O)Nc2cc(C)cc(C)c2)cc1`: the inhibition (viability loss, TRAIL sensitization) was 66.6% (active).
As to `C(=N\Nc1ccc2ccccc2n1)/c1ccc2c(c1)OCO2`, the inhibition (viability loss, TRAIL sensitization) is 62.1% (active).
